Among all 69,000 compounds or so, about 8,600 (12%) showed an effect of 50% or more. Many of the other results were omitted from the sample, so strong results are more common in it than they were.
tested on: Plasmodium berghei; experiment: Screen against P. berghei liver stage (PbLuc), transformed with Luciferase, at 10uM; assay type: functional, HepG2; settings: tested at 10 uM

| SMILES | INHIBITION |
| --- | --- |
| CC(C)=CCCC(C)CN1CCC(n2cc(CO)nn2)CC1 (stereo not drawn) | -109% |
| COc1cccc(CN2CC(O)CN(C(=O)C(C)(C)C)CC2=O)c1OC (stereo not drawn) | 58.5% |
| Cc1cccc(N2CCN(C(=O)CCCC(=O)N(C)C)C(C)C2)n1 (stereo not drawn) | 39.3% |
| CCC(CC)NC(=O)c1ccc2nnc(C3CCN(S(C)(=O)=O)C3)n2c1 (stereo not drawn) | -1.26% |
| COCCN1CCC(c2nc3ccc(NC4CCC4)cn3n2)CC1 | 57.5% |
| COc1ccnc(CN(C)C(=O)CSc2nnc(N)s2)c1 | 71.4% |
| Cc1ccc(NC2CCN(C(=O)CCCc3cccs3)CC2)nn1 | -3.7% |
| CSCCC1c2nc[nH]c2CCN1Cc1ccnc2ccccc12 (stereo not drawn) | -9.67% |
| Cc1nsc(N2CCN(C(=O)Nc3ccc4[nH]ccc4c3)CC2)n1 | 25.5% |
| COCc1cccc(NCc2cccnc2)c1 | 36.5% |
| COC(C)(C)CC(C)NCc1cn2ccccc2n1 (stereo not drawn) | 8.38% |
| CC(C)(CNC(=O)C1CCCN(C(N)=O)C1)c1cccc(Cl)c1 (stereo not drawn) | 21.5% |
| Cc1ccc(OC2(C(=O)O)CCN(C(=O)CCc3ccco3)CC2)cc1 | 31.4% |
| CN(CC(=O)NCC(F)(F)F)Cc1nc2c(s1)CCCC2 | 46.7% |
| Cc1ccc(S(=O)(=O)Nc2ccc(-n3cccc3C(=O)O)c(C)c2)cc1 | 56% |
| O=C(O)CSC1CCc2ccccc2NC1=O (stereo not drawn) | 18.4% |
| O=S(=O)(c1ccccc1)N1CCC2(CCCN2Cc2cccc(F)c2)C1 (stereo not drawn) | 78.8% |
| CC(C)c1cc(=O)[nH]c(C(C)(C)N)n1 | -39.2% |
| CCS(=O)(=O)N1CCC2(CN(c3cccc(F)c3)C(=O)CN2C)C1 (stereo not drawn) | 19.4% |
| O=S(=O)(NCCCn1cncn1)c1ccc2c(c1)OCCCO2 | 49% |
| Cc1cc(-c2cnc(NCc3ccc4c(c3)OCO4)nc2C(C)C)on1 | 90.5% |
| O=C1CCCN1CC1CN(C(=O)N2CCOCC2)Cc2nccn2C1 (stereo not drawn) | 34.4% |
| Cc1noc(C)c1C(=O)NCC(c1ccsc1)N(C)C (stereo not drawn) | -38.7% |
| Cc1cc2n(n1)CC(CNCc1cnn(C)c1)CN2 (stereo not drawn) | 33.7% |
| CCOc1cccc(C(C)NCc2ccc(OC)c(OC)c2OC)c1 (stereo not drawn) | 38.5% |
| Cc1ccc(CNC(=O)Nc2nncs2)cn1 | 27.4% |
| COc1cccc2cc(CNCc3ccc(N4CCCC4)nc3)oc12 | 21.6% |

| SMILES | INHIBITION |
| --- | --- |
| Cc1cc(C)n(CC2CCCN2Cc2nc(N)c3ccccc3n2)n1 (stereo not drawn) | 37.9% |
| CC(CCc1ccccc1)N1CCC(C(=O)NCc2ccccc2)CC1 (stereo not drawn) | 46.7% |
| O=C(c1nccc2ccccc12)N1CCCCC1Cn1cccn1 (stereo not drawn) | 3.73% |
| O=C(NCc1cncc2c1CCN(Cc1ccccc1)C2)C1CC1 | -27.9% |
| CCCN1CCN(C(=O)c2ccn(COc3ccc(F)cc3)n2)CC1 | 2.69% |
| CN(C)C(=O)CN1CCCC(Cc2ccc(N3CCCC3)nn2)C1 (stereo not drawn) | 42.4% |
| Cc1nn(C)c2cnn(CC(=O)NCc3ccc(F)cc3)c12 | 44.9% |
| CCCn1nc2c(cc1=O)CN(CCCN1CCCC1=O)CC2 | 6.56% |
| Cc1ccc2c(c1C)OCC2NCc1ccc(C#N)cc1 (stereo not drawn) | 40.9% |
| Cc1csc2nc3n(c(=O)c12)CCN(Cc1ccccn1)CC3 | 1.5% |
| Cc1nnc([C@@]23CCO[C@@H]2CCN(S(=O)(=O)c2ccccc2)C3)o1 | 61.1% |
| CCOC1COC2(CCN(Cc3cccc(F)c3)CC2)C1 (stereo not drawn) | 31.6% |
| CC(=O)NCC1CCN(C(=O)CCOc2ccc(C(C)C)cc2)CC1 | -39.35% |
| CCn1nnc(NCc2cc(Cl)cc(Cl)c2OC)n1 | -11.6% |
| COc1cccc(OC2CN(C(=O)CCn3cnnn3)C2)c1 | 55.9% |
| Cc1ncccc1Oc1ncnc(N2CCC(O)(CO)CC2)c1C | -6.03% |
| Cc1ncnc2c1CCN(c1cc(C(F)(F)F)ncn1)CC2 | -17% |
| CNC(=O)[C@@H]1C[C@@H](NC(=O)Cc2nonc2C)CN1Cc1sccc1C | 51.5% |
| Cc1ccc(C(C)NCc2c(C(C)C)nn(C)c2N2CCOCC2)o1 (stereo not drawn) | 7.27% |
| Cc1c(CN2CC[C@@H](N3CCC(O)CC3)[C@H](O)C2)[nH]c2ccc(F)cc12 | 66.9% |
| CNC(=O)C1(C)CN(c2nc(C)cc(C)n2)CCO1 (stereo not drawn) | -3.94% |
| O=C(NCC1CC1)C1CN(C(=O)Nc2ccccc2)CC12CCOCC2 (stereo not drawn) | 19.4% |
| CCn1nc(C)c(NC(=O)CN(C)C(C)c2ccon2)c1C (stereo not drawn) | -22.1% |
| CC(=O)N1CCN(CCNC(=O)NC(C)Cn2ccnc2)CC1 (stereo not drawn) | 43.5% |
| O=C(O)c1cccc(CN2CCCC(c3ccn[nH]3)C2)c1 (stereo not drawn) | 21.45% |
| Cc1cc(C(=O)NCCCn2nccc2C2CC2)c(=O)[nH]c1C | 53.3% |
